Experiments:
Assay in all cases: PBM binding z-score (relative to random genomic background probes); higher = stronger binding; sequences stand for … in GC…GCGATTGACAGCGTAGAATGAAGG
[1] = test system: RARb homodimer (NR concentration 270 nM)
How it was run: (§1)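 For binding z-scores, the reference was random background probes on custom Agilent 4×180K protein-binding microarrays. These arrays were incubated 1 h with ligand-free nuclear receptor dimers in PBS pH 7.4, 2% milk, 0.02% Triton X-100, 1 mM DTT, 0.2 mg/mL BSA and 0.4 mg/ml salmon testes DNA. Fluorescence was scanned after antibody detection of each partner (one per run) and regression-normalized.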

[2] = test system: RARg:RXRa (NR concentration 270 nM, RXRa partner concentration 90 nM)
How it was run: as §1

[3] = test system: RARg homodimer (NR concentration 270 nM)
How it was run: as §1

[4] = test system: RXRa DBDmut IVT, anti-RXR (DBD mutation: RXRa K156A/R161A, NR concentration 90 nM)
How it was run: as §1

[5] = test system: RXRa homodimer (NR concentration 180 nM)
How it was run: as §1

[6] = test system: THRa:RXRa (NR concentration 90 nM, RXRa partner concentration 90 nM)
How it was run: as §1

[7] = test system: THRa homodimer (NR concentration 90 nM)
How it was run: as §1

[8] = test system: VDR:RXRa (NR concentration 270 nM, RXRa partner concentration 90 nM)
How it was run: as §1

[9] = test system: VDR homodimer (NR concentration 270 nM)
How it was run: as §1

Sequence	PBM binding z-score [1]	PBM binding z-score [2]	PBM binding z-score [3]	PBM binding z-score [4]	PBM binding z-score [5]	PBM binding z-score [6]	PBM binding z-score [7]	PBM binding z-score [8]	PBM binding z-score [9]
TCTATTAGTAGAAGGGCAACCGACGAGTCCGTTT	0.923	0.406	0.636	1.23	0.785	-0.0492	-0.359	0.796	1.18
CGTCCAAGGTCATCGGAGGTCAGTGAAGACAGAT	5.43	7.31	7.72	4.24	6.83	5.45	3.48	7.04	5.07
CATCAAAGTTCAACTAAGGTAACGTAAAGCACGC	4.32	5.94	6.82	4.67	5.76	5.1	2.29	4.98	4.37
ACAGACAGGTCATGAAGGTAACTCAGGCTATCAT	3.05	4.63	4.19	1.69	4.56	3.12	0.575	4.55	1.23
AGAATGAGGTTATACGAAGATCAGGGAAGAAAGT	0.559	1.71	1	1.38	2.09	2.01	0.403	1.13	0.752
ATACAAAGGTGATCGTGAGGTCGTTGATACTAAC	2.28	3.87	1.85	0.883	2.73	3.66	2.12	4.59	2.97
GCTATTAGTTGAAAGGGCATCCGAATGATTCTCG	1.52	1.04	0.981	1.01	1.15	0.356	-0.145	0.499	0.425
TGAATGAGGTTATACGATCAGGGAACGTTGCAAA	0.016	1.31	1.01	0.956	2.06	1.8	0.24	0.918	0.274
CCTATTAGTTGACCATAAGGGCAACAGAAGCTCG	1.77	1.46	1.16	0.685	0.825	1.76	1.15	0.519	0.832
ATCTCTAGGTAACCAAGTCCAGTGAATGCCGAAC	0.289	0.196	0.238	0.275	0.184	0.825	0.807	0.999	0.463
AGAATGAGGTTATTAAGATCTGGGAATTGCGGTC	0.732	1.04	0.692	2.16	1.77	1.99	0.599	1.33	0.954
TAGCCTAGGTCAGATCGGGCCACTATACGCTATA	2.48	2.78	3.37	-0.221	1.48	4.72	0.493	1.39	0.0583
ATATGTAGGTTAAGTGTCATTCAGGTTGGTTCGC	2.02	1.53	1.47	1.1	1.9	1.58	1.08	2.28	1.53
GCTCGGAGGACAAGGTCAGAGTTTTGTCCGTAGA	3.25	3.1	3.94	0.706	2.55	3.11	1.72	1.65	0.974
CCTACTAGGCCAAAGGTCATTGATTCCAATGCTC	4.84	6.22	5.49	2.06	6.88	3.67	1.45	5.12	2.65
TCTGCTAGGTCAACGATGGTCAGCTAATCTGCTA	3.36	4.01	4.95	1.24	2.42	3.15	0.461	1.54	-0.403
CGTCCAAGGTCAGAGAAGTCAGTGAATGCCGAGT	3.51	4.3	5.16	2.35	3.37	3.32	1.53	3.15	1.64
GCGACTGGGGCATCAGCGGGTTACCATAACTTAA	0.625	0.738	0.196	-0.276	0.347	0.628	-0.267	-0.262	-0.158
CCGACTGGGGCATAAGGTTACGATAAGCCAGCCC	1.67	1.92	1.18	-0.47	1.45	1.98	0.985	0.321	-0.0834
CCTATAAGTTGACCATAAGGGCAACCGAAGCTCG	2.31	2.2	1.31	0.769	0.942	2.44	1.2	1.06	1.32
CGAACTAGGTCAAGGACAGTGAGTCTCCGCACGC	3	3.43	4.13	1.02	2.28	3.1	1.85	1.16	0.408
TAGCCTAGGTCGTTGGGCCAGTATAGTACGCATC	0.513	0.529	0.698	0.311	0.61	0.621	0.0467	0.153	0.0773
AGAACGAGGGCAATGAGTTGATACCACGGGTGGC	0.985	1.02	1.7	2.06	0.987	0.993	-0.484	5.25	3.27
CCTACTGGGCCAAGGGTCATTGATTCCAATGCTC	3.11	3.67	3.31	-0.197	3.75	2.11	0.000297	3.45	1.68
GATACAGGGTCAGCTAGAGGCGAGAGTATGGAAA	2.7	5.04	4.34	1.57	4.51	2.79	0.319	2.6	0.871
CCATACAGGTGAGAAGGTAACTCAGCCTCGATTA	0.666	0.662	0.72	0.319	0.539	0.148	0.348	0.121	-0.195

Sequence	PBM binding z-score [1]	PBM binding z-score [2]	PBM binding z-score [3]	PBM binding z-score [4]	PBM binding z-score [5]	PBM binding z-score [6]	PBM binding z-score [7]	PBM binding z-score [8]	PBM binding z-score [9]
GGAACGAGGGCATTAGAGTTGATAGCATGGCGAT	0.848	1.11	1.65	2.84	0.695	2	-0.303	2.83	2.49
GCTAGCAGGCCATGTGGGTCACTCAATGACGGGC	1.65	0.945	1.05	-0.752	0.909	0.759	-0.59	0.49	0.0438
TTACCAAGGTGAGCTGAGGGCGTTGATCCAACTC	0.362	-0.0631	-0.0832	-0.14	0.126	3.36	0.287	1.89	0.247
GCTGCTATGTCAGGTTGGTCAGCTAACGGGTACG	0.477	-0.153	0.0688	0.041	-0.315	-0.187	-0.332	-0.421	-0.186
TCTAGTAGTTGATTAGGGCAACCGAAACAGCGGA	0.439	0.0761	-0.0123	0.339	0.492	0.48	-0.325	0.217	-0.315
TCATATAGGTAAACATGTGAAAGTCCGTAAGTTA	0.34	0.489	0.354	1.66	1.06	0.435	0.267	1.1	0.405
CTCGAAAGGTCGGATGAGGTGAGTATACGGATAA	2.69	3.2	3.26	0.982	2.94	5.16	1.3		0.327
CCGACTGGGGCAAAGGTTACCAAACTCAGTACGA	2.24	3.53	1.67	-0.134	3.74	1.98	-0.144		0.318
CCTTGCAGGCCAGGGTCACTCAAGCATTTCGCTT	2.93	3.21	2.83	0.484	3.43	2.76	1.07	2.69	1.18
CGTCAAAGTTCAACTAACGTAACGTAAAGCACGC	4.09	5.71	6.79	4.56	4.65	1.97	0.0138	4.1	3.38
TAGCCAAGGTCATTGGGCCAGTATAGTACGCATC	4.21	5.55	5.5	3.08	5.46	4.06	2.04	4.87	3.47
CCTGCTAGGTCAATGGTCAACTAAAGCAGCTCGC	3.11	3.77	4.5	1.64	2.55	2.41	0.723	1.25	0.324
TGTTAAAGTTCAAAGGTAACGTAAGTATCCACAC	3.61	5.89	5.47	4.41	6.91	3.42	0.278	4.87	2.82
ATCGGAAGGTCGTGAGGTGAGTATACAGAAAGGC	2.27	3.03	2.55	0.762	3.05	2.83	1.76	2.1	1.04
CGTCCAAGGTCATAGGAGGTCAGTGACGACAGAT	5.23	6.83	7.27	4.28	7.54	5.3	3.25	6.55	4.76
ATCGAAAGGTCGACGAGGTGAGTCTACACCGTTT	3.08	4.01	3.95	1.04	4.04	3.99	1.04	5.5	0.956
TCTTGTAGATCAACAGGAGGTTGAGAAAGATCGA	-0.533	0.156	-0.228	0.313	0.301	-0.174	-0.919	-0.025	-0.475
CCTCGGAGGACAACATGAGGTCAGAGCTGCCAGA	3.88	3.49	3.52	1.15	2.13	4.08	3.51	2.98	2.43
TCGTATAGGTAAAGGTGAAAGTCGAACGATATGA	1.77	1.52	1.35	0.714	2.12	1.24	-0.212	0.788	0.0316
GATACAGGGTTAGCTAGAGGCCAGAGTATGGAAA	0.99	3.12	0.756	-0.477	0.857	1.23	-0.252	0.139	0.162
TGTTGTAGATCAGCAGGTTAAGAAAGCTGGCCAA	-0.378	-0.266	-0.294	-1.38	-0.118	-0.32	-1.04		-0.583
CGTCCAATGTCAAAGGTCAGTGAAGAGATGACGG	4.3	5.61	5.43	1.04	6.57	2.97	0.388	3.72	1.07
GGAACGAGGGCAAAGTTGATACCATCTGTCGACG	1.63	2.14	2.02	2.79	2.18	1.47	0.0828	1.48	2.09
CCGACTGGGGCAAAGGTTACCATACTCAGTACGA	2.22	3.52	1.78	0.712	3.67	1.78	-0.211	1.68	-0.204
GCTGCTAGGTCAACTGATGGTCAGGTAAAGCTCG	3.83	5.13	5.23	1.6	3	3.27	1.76	1.69	0.0826
CGTCCAAGGTCATAGGAGGTCAGTAAAGACAGAT	5.26	6.85	7.38	4.16	6.73	5.25	3.1	6.61	4.5
